Source: PubChem BioAssay (several laboratories)
Shown are actives, neighbours in structure and some others; about 1.9% of the full set was active somewhere.
Pf gamet viab: P. falciparum stage V gametocyte viability inhibition | P. falciparum stage V gametocytes, ATP luminescence, 24 h | inhibition, % at 10.9 µM | hit rate 0.065% among 150,000 | AID 743093;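 active means inhibition above the mean plus 3 SD of compounds within the control limits, set per campaign, cut at about 38% in these data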;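 further: 0% = DMSO wells and 100% = medium only without gametocytes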
EP2 modulator: modulates human prostaglandin E2 receptor EP2 signaling | EP2-expressing cells, cAMP HTRF FRET, PGE2 co-stimulation | induction, % at 25 µM | hit rate 0.83% among 260,000 | AID 940 | P43116;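 active means compounds whose cAMP rise, as percent of the full-agonist control response, exceeds 60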;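 further: rat C6 glioma line stably carrying human EP2 under a CMV promoter; the protocol text gives 20 µM as final concentration; 100% = response of wells given 1 µM PGE2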
Target sequence (P43116 whole entry, looked up): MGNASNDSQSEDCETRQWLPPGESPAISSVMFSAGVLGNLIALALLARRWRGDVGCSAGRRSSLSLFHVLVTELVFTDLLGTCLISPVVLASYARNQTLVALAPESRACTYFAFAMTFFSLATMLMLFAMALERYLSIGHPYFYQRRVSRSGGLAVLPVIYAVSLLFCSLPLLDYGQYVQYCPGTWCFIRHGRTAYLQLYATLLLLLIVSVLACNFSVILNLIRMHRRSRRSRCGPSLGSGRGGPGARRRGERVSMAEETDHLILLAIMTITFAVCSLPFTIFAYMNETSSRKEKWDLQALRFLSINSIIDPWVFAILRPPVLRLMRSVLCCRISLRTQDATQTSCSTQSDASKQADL
S1P3 antag: S1P3 (human) receptor antagonism; CHO S1P3 NFAT-BLA reporter, FRET fluorescence, antagonist mode; inhibition, % at 4.98 µM; hit rate 0.27% among 170,000; AID 485;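 active means inhibition above the plate cutoff, the mean inhibition of test wells on that plate plus 3 SD, cut at about 28% in these data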;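 further: cells challenged with S1P at its EC80 of 0.8 µM; blue over green emission ratio from cleaved BLA substrate after 4 h stimulation; 0% = S1P-stimulated wells and 100% = unstimulated DMSO-only wells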
PGE2 EP2 inh: EP2 receptor (human) inhibition. hit rate 0.52% among 260,000. inhibition, % at 25 µM. C6 glioma cells expressing human EP2, cAMP TR-FRET; cells stimulated with saturating PGE2;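 active means percent inhibition above 40 after rounding to a whole number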;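 further: rat C6 glioma host cells with rolipram phosphodiesterase inhibitor present; the protocol text gives 20 µM as final concentration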
S1P4 ag: agonists of human S1P4 receptor; O95977; S1P4-expressing cell line, agonist reporter assay; activation, % at 4.98 µM; hit rate 0.35% among 220,000; in the data active means activation above about 11%;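 further: 0% = DMSO vehicle and 100% = reference agonist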
S1P4 antagonist: human S1P4 receptor antagonism; S1P4-expressing cells, antagonist mode, reporter read-out; inhibition, % at 4.98 µM; hit rate 0.26% among 220,000; in the data active means inhibition above about 29%;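 further: 0% = wells stimulated with agonist and 100% = vehicle wells without agonist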
EP2 confirm: human EP2 receptor cAMP induction, negative in counter-screens. shares compounds with EP2 modulator. C6 glioma EP2 cells, cAMP HTRF induction; plus low (about EC15) PGE2 agonist. calls only at 20 µM (by protocol). hit rate 47% among 1,300;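 active means cAMP induction above 50% in the main assay while under 30% in all four parallel counter assays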;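 further: rat C6 glioma cells stably expressing human EP2 receptor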
* = called active by the depositor; i = inactive; . = no result shown; + = active, no number; ! = a repeat was not active.

SMILES	Pf gamet viab	EP2 modulator	S1P3 antag	PGE2 EP2 inh	S1P4 ag	S1P4 antagonist	EP2 confirm
O=C(Nc1nc2ccc(F)cc2s1)c1c(O)c2cccc3c2n(c1=O)CCC3	.	7.8	.	6.4	.	.	.
O=C(NC1CCCCC1)NC1CC2CCCC(C1)N2Cc1ccccc1 (stereo not drawn)	.	-1.3	.	9.4	.	.	.
COC(=O)c1c(NC(=O)c2cccs2)sc2c1CCC(C)C2 (stereo not drawn)	.	64.4*	-19.0	10.4	-0.7	0.2	i
COC(=O)c1sccc1NC(=O)c1cccc(OC)c1	-5.9	67.5*	.	14.3	0.6	-18.1	i
Cn1c(=O)n(Cc2ccccc2F)c2ccccc21	.	30.0	-0.4	8.0	0.6	-18.0	.
O=C(O)c1ccc(-c2ccccc2C(F)(F)F)o1	.	82.9*	-7.7	14.0	1.7	-12.5	+
CCc1ccc2nc3sc(C(=O)N(CC)CC)c(N)c3cc2c1	.	-102.5	.	10.5	.	.	.
O=C(NCc1ccc(F)cc1)C(=O)Nc1ccc2c(c1)OCO2	.	8.2	.	6.1	.	.	.
CC(C)n1c(SCC(=O)Nc2ccc(F)cc2)nc2c1c(=O)n(C)c(=O)n2C	.	-15.1	.	13.5	.	.	.
CCCCCc1ccc(-c2ccc(=O)[nH]n2)cc1	.	89.4*	.	.	-1.0	1.5	i
Oc1ccc(/C=N/N2CCN(C3c4ccccc4-c4ccccc43)CC2)c(O)c1	-0.1	66.2*	-6.9	6.2	-2.5	10.2	i
COc1cc(OC)cc(C(=O)N2CCC(n3nnc4cc(C(F)(F)F)ccc43)CC2)c1	.	-44.7	.	13.0	.	.	.
C#CCn1c(S(=O)(=O)Cc2ccccc2Cl)nc(-c2ccccc2)c1-c1ccccc1	.	71.6*	.	3.0	-2.4	4.3	+
CCOC(=O)c1c(NC(=O)COC(=O)Cn2cnc3ccccc32)sc2c1CCC(C)C2 (stereo not drawn)	-25.2	62.3*	-16.9	8.1	0.7	-9.3	i
COc1cc(S(=O)(=O)N(Cc2cccnc2)Cc2ccco2)ccc1-n1cnnn1	-5.6	78.8*!	-13.5	10.4	0.4	-2.3	i
O=C(c1cc2sccc2n1Cc1ccc(F)cc1)N1CCCc2ccccc21	.	72.9*	.	11.8	-2.6	15.5	+
Cc1ccc2c(c1)-c1nc3ccccc3cc1C2=NC1CCCCC1	-16.3	69.9*	0.2	4.3	-0.1	-9.5	i
CCC1COC(c2cccn2Cc2ccc(Cl)cc2)=N1 (stereo not drawn)	-0.2	65.5*	-10.0	3.2	-0.5	-14.4	i
CCC(C)C(=O)Nc1ccc([N+](=O)[O-])cc1OC (stereo not drawn)	-31.0	-24.7	-7.1	6.6	0.9	-9.5	.
COc1c(C)cccc1C(=O)Nc1ccc(N2CCN(C(=O)C(C)C)CC2)cc1	.	10.8	.	8.8	.	.	.
c1ccc(-n2nc3ccc4nonc4c3n2)cc1	.	-67.7	.	9.4	.	.	.
Cc1ccc(-c2nc(NC(=O)C(C)(C)C)sc2C)cc1	.	-44.2	.	6.8	.	.	.
Cc1ccc(CN2C(=O)/C(=C\c3ccc(C(=O)NCc4cccnc4)cc3)Oc3ccccc32)cc1	7.4	85.2*	-1.1	13.0	4.5	-12.5	+
CCN(CC)C(=O)CN(c1cc2c(cc1OC)oc1ccccc12)S(=O)(=O)c1ccc(C)cc1	3.2	91.4*	.	5.5	1.2	-9.3	i
CCOC(=O)c1c(C2COc3ccccc3O2)csc1N (stereo not drawn)	.	70.2*	2.0	8.3	3.0	5.4	+
SMILES	Pf gamet viab	EP2 modulator	S1P3 antag	PGE2 EP2 inh	S1P4 ag	S1P4 antagonist	EP2 confirm
CCOc1ccc(OCC)c(NC(=O)CN2CCN(c3ccc(C)cc3C)CC2)c1	.	78.6*	.	.	0.0	-13.3	+
O=C(Nc1ccccc1N1CCCC1)c1cc2ccccc2o1	1.1	91.4*	-8.5	.	1.1	-8.9	+
Nc1c(C(=O)Nc2ccccc2F)sc2nc(Cc3ccccc3)cc(C(F)(F)F)c12	.	67.2*	.	15.4	-3.7	2.5	i
Cc1ccc(N2CC(C(=O)Nc3nc4ccccc4s3)CC2=O)cc1 (stereo not drawn)	.	-91.5	.	8.7	.	.	.
COc1cccc(-c2cc3nc4c(c(NCc5cc(OC)c(OC)c(OC)c5)n3n2)CCC4)c1	.	-20.1	.	32.1	.	.	.
CC1CCN(CC(=O)Nc2ccc(F)cc2)CC1	.	-91.2	.	10.9	.	.	.
CCOC(=O)c1c(NC(=O)CSc2nnc(C)s2)sc2c1CCCCC2	.	43.0	.	6.0	0.3	0.3	.
CCc1ccc2nc3c(c(C(=O)O)c2c1)CCC3	14.7	20.6	11.1	0.9	1.0	-1.9	.
Cc1ccccc1Nc1c(-c2cccnc2)nc2ccccn12	-17.0	3.4	11.1	3.8	1.4	12.1	.
COc1ccc(CSC2=C(C#N)C(=O)NC3(CCCCC3)S2)cc1	.	53.7	.	37.4	.	.	i
c1ccc2c(-c3nc(C4CCCCC4)no3)cc(-c3ccncc3)nc2c1	.	67.2*	-23.5	5.1	1.7	-7.9	+
C=CCOc1nc(-c2ccncc2)nc2ccccc12	20.7	69.2*	.	9.1	-0.2	-11.5	+
COc1ccc(Nc2cc(C)nc(N3CCOCC3)n2)cc1	.	26.6	-26.1	12.6	-0.9	16.8	.
O=C(COc1ccc2nsnc2c1)Nc1cccc(C(=O)N2CCOCC2)c1	.	-10.3	.	8.2	.	.	.
O=C(Nc1ccccc1Br)c1ccccc1-c1ccccc1	2.1	70.2*	5.2	9.5	1.6	-14.6	+
CN1CCN(CCCNN)CC1	.	7.3	.	11.1	.	.	.
CC[n+]1c(/C=C/c2ccc(N(C)C)cc2)ccc2cc(C)ccc21	.	-67.5	.	20.4	.	.	.
Cc1cc(/C=N/n2cnnc2)c(C)n1-c1ccc(OCc2ccc(Cl)cc2Cl)cc1	.	8.8	.	12.7	-0.2	-22.1	.
Cc1ccnc(NS(=O)(=O)c2cccs2)c1	.	82.8*	-36.7	8.5	0.9	-7.3	i
COC(=O)c1sccc1NC(=O)c1cc2c(s1)CCCC2	.	54.1	15.9	.	2.8	0.5	i
CCOc1ccccc1C(=O)Nc1ccccc1-c1ccccc1	-33.1	78.5*	-12.2	5.9	1.8	-6.7	+
CCN1CCN(CCC2Oc3cc([N+](=O)[O-])ccc3NC2=O)CC1 (stereo not drawn)	-4.9	3.7	-15.7	3.7	2.2	-4.5	.
CCCCc1nnc(SCCSc2nnc(CCCC)n2N)n1N	-5.1	81.1*	7.0	9.6	-0.7	-7.1	i
Cc1ccc2nc3sc(C(=O)NC4CCCC4)c(N)c3cc2c1	.	-88.9	.	18.8	.	.	.
CC(C)OC(=O)c1c(NC(=O)c2ccco2)sc2c1CCCCC2	14.0	57.6	.	13.6	1.0	-13.2	i
Cc1ccc(C(=O)C2=C(O)C(=O)N(CCCn3ccnc3)C2c2ccc(OC(C)C)cc2)o1 (stereo not drawn)	.	65.1*	-8.3	13.4	0.2	-9.5	i
CCOP(=O)(OCC)c1nc(Cc2ccccc2)oc1NCc1ccccc1	-4.3	3.2	3.4	18.8	-0.6	-6.8	.
Cc1nnc(SCC(=O)NC2CCCCC2)n1C1CCCCC1	.	52.9	3.5	15.0	0.2	-5.8	i
CC(C)CCn1c(=O)c2ccccc2c2ccccc2c1=O	15.6	82.8*	.	7.6	1.4	-6.6	+
